TbPYK inhibitor – inhibitors of Trypanosoma brucei pyruvate kinase; hit rate 0.12% among 410,000; Potency, µM (series often up to 76.8 µM), for the others: top-dose activity, negative = inhibition, most hits filed as inhibitors; Q57TT1; TbPYK enzyme, Kinase-Glo Plus ATP luminescence, 45 min; note: potency is the fitted concentration of half-maximal effect; nearly all actives have a fitted effect of over 50% in size
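Luminescent Kinase-Glo Plus end-point after 45 min room-temperature reaction of T. brucei pyruvate kinase started with 130 uM ADP (final). Buffer TEA 50 mM pH 7.2 with KCl, MgCl2, BSA, Tween-20; titration-based qHTS with fitted concentration-effect curves.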
FMDV inh – antivirals against foot and mouth disease virus; FMDV antiviral cell-based qHTS; Potency, µM (doses to about 57.9 µM), without a hit: top-dose activity change, negative = inhibition, hits mostly inhibitors; hit rate 1.2% among 410,000; calls by dose curve; tested in HEK293T cells; note: read-out not given here; potency is the fitted concentration of half-maximal effect; nearly all actives have a fitted effect of over 45% in size
Sm TGR block – blocks Schistosoma mansoni thioredoxin glutathione reductase. Potency, µM (doses to about 114 µM), inactives show top-dose activity change, negative = inhibition, actives largely listed as inhibitors. Q962Y6. purified TGR, DTNB reduction, TNB absorbance 405 nm. hit rate 3% among 360,000; note: potency is the fitted concentration of half-maximal effect; nearly all actives have a fitted effect of over 60% in size
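First, TGR (20 nM dispensed) and NADPH were mixed with compound. Second, a 15 min room-temperature incubation followed. Third, further NADPH and then DTNB were added to start the reaction. Finally, TNB absorbance was monitored kinetically.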
FBPA Giardia inh – inhibitors of Giardia lamblia fructose-1,6-bisphosphate aldolase; A8B2U2; purified Giardia FBPA; Potency, µM (series often up to 59.6 µM), without a hit: at the top dose activity, negative = inhibition, usual class: inhibitors; hit rate 0.71% among 290,000; AID 2451; note: potency is the fitted concentration of half-maximal effect; nearly all actives have a fitted effect of over 55% in size
Target sequence (A8B2U2 whole entry, looked up): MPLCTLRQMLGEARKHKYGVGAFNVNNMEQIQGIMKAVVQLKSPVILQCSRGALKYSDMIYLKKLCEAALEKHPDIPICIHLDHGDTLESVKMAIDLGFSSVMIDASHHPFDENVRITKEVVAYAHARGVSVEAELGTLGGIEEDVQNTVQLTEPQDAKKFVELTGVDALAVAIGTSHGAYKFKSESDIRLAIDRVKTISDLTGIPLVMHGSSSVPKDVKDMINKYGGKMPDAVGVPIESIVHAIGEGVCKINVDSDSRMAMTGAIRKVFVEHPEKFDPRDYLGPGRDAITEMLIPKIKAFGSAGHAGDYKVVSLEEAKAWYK
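40 nM FBPA preincubated 10 min at RT with compound (up to 57.5 uM final), then substrate plus GAPDH/TPI/NAD/arsenate coupling and diaphorase/resazurin added. Fluorescence read after 20 min at RT, 525/598 nm.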
HCMV inh – blocks human cytomegalovirus replication | HFF cells, HCMV-luciferase reporter, 72 h; active compounds read low | activity change, negative = inhibition, % at 57.5 µM | hit rate 4.5% among 410,000 | AID 1259415; in the data active = activity change below about -60%; inconclusive = no clear call, values can overlap the other calls; inactive = above about -39%
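Two-dose cell screen: HFF monolayers treated with compounds and infected with luciferase-expressing HCMV at 1 PFU/cell, 72 h at 37C, then lysed for luciferase measurement.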
RE007 growth inh – less growth of the S. pombe RE007 Vpr strain; S. pombe RE007 Vpr strain, BacTiter-Glo ATP luminescence, 24 h; Potency, µM (series often up to 92.2 µM), for the others: at the highest dose activity change, negative = less growth, most hits filed as inhibitors; hit rate 0.21% among 360,000; AID 651644; active = well fitted falling curve with a large enough effect; inconclusive = small, poorly fitted or top-dose-only effect; inactive = no such curve, though single readings can be large or run the other way; note: potency is the fitted concentration of half-maximal effect; nearly all actives have a fitted effect of over 50% in size
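Fission yeast RE007 carrying one integrated HIV-1 vpr copy, seeded at OD 0.01 in PMG+AL medium with 23 nL pinned compound. Grown 24 h at 30 degrees; viability read by BacTiter-Glo luminescence after 5 min.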
Numbers without * were called inactive; u = inconclusive; x = no result given; [ ] = remark or other dose. This is a sample that favours compounds with a hit; in the whole collection about 7.7% have one here. Unless noted, calls come from the whole dose curve; as a rule, active = well fitted curve in the direction sought with a large enough effect; inconclusive = small, poorly fitted or top-dose-only effect, or another doubt; inactive = no such curve, though single readings can be large; an effect the other way counts as inactive or inconclusive. % is set by controls: 0 for no effect and ±100 for the full control effect.

SMILES	TbPYK inhibitor	FMDV inh	Sm TGR block	FBPA Giardia inh	HCMV inh	RE007 growth inh
Cc1ccc(S(=O)(=O)N2C[C@H]3n4c(=O)ccc(=O)n4C[C@H](OC(=O)NCc4ccco4)[C@@]3(O)C2)cc1	-11.2%	u	x	x	-14.1	5.6%
Cc1ccc2c(CC(=O)Nc3c(C(=O)c4ccc(F)cc4)oc4ccccc34)coc2c1	2.5%	25.6%	-5.5%	x	3.8	x
CC1C2=C(CC(C)(C)CC2=O)NC2=C1C(=O)CC(C)(C)C2	-0.7%	-4.8%	-8.8%	1.7%	91.0	2.1%
COc1cc(CC(C)N)c(OC)cc1Br (configuration not stated)	-4.9%	x	x	x	x	x
CCOC(=O)/C(=N/Nc1ccc(OC)cc1)N1CCCc2ccccc21	0.3%	-0.2%	-25.5%	15.8µM*	u	80.3%
CN(C/C=C/C#CC(C)(C)C)Cc1cccc2ccccc12	-2.5%	u	x	-7.4%	-79.7*	9.0%[18.4 µM]
COC(=O)c1ccc2nc(-c3ccc(C)cc3)c(Cc3ccccc3)n2c1	x	x	x	x	44.5	x
O=C(/C=C/c1ccc2c(c1)OCO2)c1ccc[nH]1	7.1%	30.4%	-11.8%	0.0%	-6.8	-5.6%
O=C(NCc1cccnc1)c1cccc(Cl)c1	-4.0%	-1.2%	5.0%	11.4%	-60.9*	-2.9%
COC(=O)c1cn(Cc2ccc(F)cc2)c2ccccc12	-2.7%	-26.9%	x	x	13.2	11.5%
Cc1ccc2c(c1)N(C=Nc1c(C)cccc1Cl)C(c1ccccc1)c1cccn1-2 (configuration not stated)	x	x	x	x	8.9	x
C=CCN=C1N[C@@H](c2cccc(C(F)(F)F)c2)C(C(=O)OC)=C(C)N1CC	-10.7%	-16.6%	-33.2%	15.8µM*	99.1	-12.2%
CC(C)N1CCc2c(sc(NC(=O)c3ccc(C(=O)c4ccccc4)cc3)c2C(N)=O)C1	0.2%	-1.7%	0.8%	x	4.3	4.4%
O=C(c1ccccc1Cl)N1CCCCC1CCN1CCOCC1 (configuration not stated)	3.4%	-4.8%	-1.6%	x	33.6	x
Cc1ccc2[nH]c3c(NCCN4CCOCC4)ncnc3c2c1	-5.0%	60.2%	-17.5%	-0.6%	-22.7	2.7%
COc1ccc(-c2ccc(CN3C(CC(C)C)C(=O)N(Cc4cn(CCC5OCCO5)nn4)CCS3(=O)=O)cc2)cc1OC (configuration not stated)	-5.0%	-14.6%	x	x	-62.2*	-6.5%
Cc1ccc(C(=O)c2c3ccc([N+](=O)[O-])cc3[n+]([O-])n2CCCN)cc1	-11.8%	7.2%	35.5µM*	x	-2.5	-10.6%
O=C(Nc1ccc(-c2nc3ccccc3[nH]2)cc1)c1ccco1	-12.7%	x	u	-9.0%	x	-5.4%
CCN(Cc1ccccc1)C(=O)c1cc2c(=O)[nH]c3ccc(C)cc3c2s1	-1.8%	-4.2%	-0.9%	x	-23.7	x
Nc1ccn([C@@H]2O[C@H](COS(=O)(=O)O)[C@@H](O)[C@H]2O)c(=O)n1	2.2%	-5.8%	x	x	6.1	-14.6%
CN(C)c1ccc(CN(C(=O)COc2ccccc2)C2CCS(=O)(=O)C2)cc1 (configuration not stated)	-7.1%	21.3%	-2.8%	-19.6%	-8.1	1.9%
CCOCCCNC(=S)N1CCN(c2nc(-c3ccccc3)cs2)CC1	-4.4%	u	3.2%	7.8%	-86.1*	-6.2%
CSc1ccc(CCNC(=O)CCn2c(=O)c3cccn3c3ccc(F)cc32)cc1	-0.5%	-15.6%	3.4%	x	-21.7	x
CN(C)CCC=C1c2ccccc2CCc2ccccc21	3.2%	u	7.08µM*	u	u	10.3%[18.4 µM]
COc1ccc(-c2csc3nc(C)n(-n4cccc4)c(=O)c23)cc1	-13.9%	-1.8%	-5.1%	-0.5%	-61.6*	11.2%
Cc1cc(N2CCN(C/C=C/c3ccccc3)CC2)n2ncnc2n1	0.5%	x	1.9%	14.7%	-91.3*	3.9%
c1csc(C2C3=C(Nc4ncnn42)c2ccccc2OC3)c1 (configuration not stated)	-24.8%	u	44.7µM*	-18.8%	u	-18.5%
C=CCN=C1NC(c2ccccc2)C(C(=O)OC)=C(C)N1C (configuration not stated)	x	x	x	x	4.8	x
CCc1nc(N2CCN(C(=O)c3ccco3)CC2)c(C#N)c2c1COC(C)(C)C2	-0.6%	-21.4%	0.0%	-0.8%	-1.4	12.3%

Screens (PubChem)
